Source: PubChem BioAssay (NCI)
The panel holds about 79,000 compounds, 15% with a hit somewhere; the sample as a whole holds those more often. Calls of active or inactive are those of the source. Cut-off read from the data, not from the text of the source: active = growth inhibition above about 70%; inactive = the rest.

What was measured:
[1] = NCI Yeast Anticancer Drug Screen. Data for the wt1 strain (AID 149);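 note: 0% = growth of vehicle-treated wt1 cultures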; details: S. cerevisiae wt1 strain (SPY 50644) growth inhibition, stronger effect = higher value
Summary of the method: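 Vehicle-normalised growth inhibition; strain wt1; compound exposure.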

[2] = NCI Yeast Anticancer Drug Screen. Data for the rad50EPP+ strain (AID 151);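 note: 0% = growth of vehicle-treated control cultures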; details: S. cerevisiae rad50 mutant strain, stronger effect = higher value
Summary of the method: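 One strain with a rad50 alteration (rad50EPP+) was compound-treated, its growth then compared to that of vehicle controls.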

[3] = NCI Yeast Anticancer Drug Screen. Data for the rad50 strain (AID 155);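 note: 0% = growth of vehicle-only cultures of the same strain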; details: S. cerevisiae rad50 strain growth inhibition, stronger effect = higher value
Summary of the method: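 A DNA repair-deficient yeast mutant serves as the test organism; compound-induced growth inhibition is calculated against vehicle-treated cells.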

[4] = NCI Yeast Anticancer Drug Screen. Data for the mec2-1 strain (AID 157); details: S. cerevisiae mec2-1 strain, stronger effect = higher value
Summary of the method: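 Test agents were screened against the mec2-1 yeast strain, with defined DNA repair or cell cycle alteration. Growth was scored as inhibition against vehicle-only controls.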

[5] = NCI Yeast Anticancer Drug Screen. Data for the rad14 strain (AID 159);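 note: 0% = growth of vehicle-treated control cultures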; details: S. cerevisiae rad14 strain growth inhibition, stronger effect = higher value
Summary of the method: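 Vehicle-treated cultures served as the baseline for growth inhibition of a DNA repair-mutant yeast strain exposed to each compound.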

[6] = NCI Yeast Anticancer Drug Screen. Data for the sgs1 mgt1 strain (AID 161);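 note: 0% = growth of cultures given vehicle only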; details: S. cerevisiae sgs1 mgt1 strain, stronger effect = higher value
Summary of the method: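 Genetically altered yeast, compound exposure, growth inhibition relative to vehicle.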

[7] = NCI Yeast Anticancer Drug Screen. Data for the CLN2oe strain (AID 163);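 note: 0% = growth of vehicle-only control cultures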; details: S. cerevisiae CLN2oe strain, stronger effect = higher value
Summary of the method: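 Here, growth inhibition in a cell-cycle-altered yeast strain after compound exposure was quantified against vehicle control growth.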

[8] = NCI Yeast Anticancer Drug Screen. Data for the cln2 rad14 strain (AID 165);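 note: 0% = growth equal to vehicle treated cultures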; details: S. cerevisiae cln2 rad14 strain, stronger effect = higher value
Summary of the method: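 Growth of compound-exposed yeast (cln2 rad14 genotype) measured and expressed as inhibition relative to vehicle.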

[9] = NCI Yeast Anticancer Drug Screen. Data for the bub3 strain (AID 167); details: S. cerevisiae bub3 mutant strain, stronger effect = higher value
Summary of the method: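 Inhibition values come from growth of compound-treated mutant yeast normalised to vehicle-treated controls.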

[10] = NCI Yeast Anticancer Drug Screen. Data for the mlh1 strain (AID 171);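 note: 0% = growth of vehicle-treated control cultures of the same strain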; details: S. cerevisiae mlh1 strain growth inhibition, stronger effect = higher value
Summary of the method: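 Here the genetically defined yeast mutant is grown with each compound, and the extent to which its growth falls below that of vehicle-exposed cells is reported.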

[11] = NCI Yeast Anticancer Drug Screen. Data for the sgs1 strain (AID 173);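 note: 0% = growth of vehicle-only control cultures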; details: S. cerevisiae sgs1 mutant, stronger effect = higher value
Summary of the method: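 Relative growth inhibition, referenced to vehicle, was determined in a yeast strain with a defined alteration affecting DNA damage repair or cell cycle control after compound exposure.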

[12] = NCI Yeast Anticancer Drug Screen. Data for the mlh1 rad18 strain (AID 175); details: S. cerevisiae mlh1 rad18 strain growth inhibition, stronger effect = higher value
Summary of the method: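 In this whole-cell yeast screen, a strain with altered DNA damage repair is challenged with compound, and its growth is measured against matched vehicle-treated controls.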

[13] = NCI Yeast Anticancer Drug Screen. Data for the rad18 strain (AID 177); details: S. cerevisiae rad18 mutant growth inhibition, stronger effect = higher value
Summary of the method: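 Screen uses a yeast strain with a defined lesion in DNA damage repair; compound effect is read as loss of growth compared to untreated vehicle cultures.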

[14] = NCI Yeast Anticancer Drug Screen. Data for the mgt1 strain (AID 153); details: S. cerevisiae mgt1 mutant growth inhibition, stronger effect = higher value
Summary of the method: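 After exposure of the mgt1 yeast mutant to compound, growth was measured and reported as inhibition compared with vehicle controls.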

[15] = NCI Yeast Anticancer Drug Screen. Data for the wt2 strain (AID 169);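 note: 0% = growth of vehicle-treated yeast cultures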; details: S. cerevisiae wt2 strain growth inhibition, stronger effect = higher value
Summary of the method: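 Genetically defined yeast strains from a DNA-repair/cell-cycle panel were used. Compound-exposed yeast growth was measured, and the inhibition was calculated relative to vehicle treatment.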

[16] = NCI Yeast Anticancer Drug Screen. Data for the rad52 strain (AID 147);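 note: 0% = growth of vehicle-treated control cultures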; details: S. cerevisiae rad52 mutant growth inhibition, stronger effect = higher value
Summary of the method: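 Measured: yeast growth inhibition. System: strain with a defined DNA damage repair alteration. Reference: vehicle-treated control cultures.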

[17] = at 5.0 µM (retest, dose inferred, filed as 0.5)
[18] = at 50.0 µM (retest, dose inferred, filed as 5.0)

Measured: growth inhibition

O=c1c2ccccc2[se]n1-c1cccnc1
inactive: [1]; at 1.2 µM -5% | [1]; at 3.7 µM -6% | [1]; at 11.0 µM 21% | [1]; at 33.0 µM 29% | [1]; at 100.0 µM 56% | [2]; at 1.2 µM 67% | [3]; at 1.2 µM -6% | [3]; at 3.7 µM 27% | [3]; [17] 8% | [3]; at 11.0 µM 65% | [3]; [18] 64% | [3]; at 50.0 µM 23.1% | [4]; at 1.2 µM -18% | [4]; at 3.7 µM 20% | [4]; [17] -20% | [4]; [18] 55% | [4]; at 50.0 µM -6.2% | [5]; at 1.2 µM -28% | [5]; at 3.7 µM 2% | [5]; at 11.0 µM 38% | [6]; [17] 58% | [6]; [18] 21% | [6]; at 50.0 µM 7.85% | [7]; at 1.2 µM 24% | [7]; at 3.7 µM 21% | [7]; at 11.0 µM 58% | [8]; [17] 9% | [8]; [18] 40% | [8]; at 50.0 µM 15.5% | [9]; at 1.2 µM 8% | [9]; at 3.7 µM 14% | [9]; [17] -28% | [9]; [18] 38% | [9]; at 50.0 µM -6.15% | [10]; at 1.2 µM 36% | [10]; at 3.7 µM 51% | [11]; at 1.2 µM 23% | [11]; at 3.7 µM 19% | [12]; [17] -14% | [12]; at 50.0 µM 43.9% | [13]; at 1.2 µM 12% | [13]; at 3.7 µM -26% | [13]; at 11.0 µM 3% | [13]; at 33.0 µM 42% | [13]; at 100.0 µM 58%
active: [2]; at 3.7 µM 94% | [2]; at 11.0 µM 98% | [2]; at 33.0 µM 98% | [2]; at 100.0 µM 87% | [3]; at 33.0 µM 92% | [3]; at 100.0 µM 90% | [4]; at 11.0 µM 77% | [4]; at 33.0 µM 98% | [4]; at 100.0 µM 94% | [5]; at 33.0 µM 89% | [5]; at 100.0 µM 84% | [7]; at 33.0 µM 84% | [7]; at 100.0 µM 83% | [9]; at 11.0 µM 81% | [9]; at 33.0 µM 98% | [9]; at 100.0 µM 91% | [10]; at 11.0 µM 98% | [10]; at 33.0 µM 99% | [10]; at 100.0 µM 93% | [11]; at 11.0 µM 80% | [11]; at 33.0 µM 96% | [11]; at 100.0 µM 82% | [12]; [18] 89%

CC1CN=C(Nc2ccccc2)S1 (stereo unspecified)
active: [3]; [17] 100% | [3]; [18] 100% | [3]; at 50.0 µM 78.5% | [4]; [17] 100% | [4]; [18] 100% | [4]; at 50.0 µM 88.8% | [6]; at 50.0 µM 89.2% | [8]; at 50.0 µM 90.3% | [9]; at 50.0 µM 87.4% | [12]; [17] 100% | [12]; [18] 100% | [12]; at 50.0 µM 81.6%
inactive: [1]; at 1.2 µM -15% | [1]; at 3.7 µM -5% | [1]; at 11.0 µM -21% | [1]; at 33.0 µM -25% | [1]; at 100.0 µM -32% | [2]; at 1.2 µM -52% | [2]; at 3.7 µM -46% | [2]; at 11.0 µM -49% | [2]; at 33.0 µM -72% | [2]; at 100.0 µM -54% | [14]; at 1.2 µM -57% | [14]; at 3.7 µM -76% | [14]; at 11.0 µM -54% | [14]; at 33.0 µM -51% | [14]; at 100.0 µM -60% | [3]; at 1.2 µM -5% | [3]; at 3.7 µM 12% | [3]; at 11.0 µM -7% | [3]; at 33.0 µM 3% | [3]; at 100.0 µM -17% | [4]; at 1.2 µM -49% | [4]; at 3.7 µM -67% | [4]; at 11.0 µM -80% | [4]; at 33.0 µM -40% | [4]; at 100.0 µM -60% | [6]; [17] 2% | [6]; [18] 6% | [7]; at 1.2 µM -14% | [7]; at 3.7 µM -15% | [7]; at 11.0 µM -7% | [7]; at 33.0 µM -2% | [7]; at 100.0 µM 10% | [8]; [17] 16% | [8]; [18] 37% | [9]; at 1.2 µM -26% | [9]; at 3.7 µM -20% | [9]; [17] 26% | [9]; at 11.0 µM -41% | [9]; at 33.0 µM -25% | [9]; [18] 9% | [9]; at 100.0 µM -46% | [15]; at 1.2 µM -31% | [15]; at 3.7 µM -15% | [15]; at 11.0 µM -21% | [15]; at 33.0 µM -24% | [15]; at 100.0 µM -13% | [10]; at 1.2 µM -8% | [10]; at 3.7 µM -7% | [10]; at 11.0 µM -14% | [10]; at 33.0 µM -32% | [10]; at 100.0 µM -24% | [11]; at 1.2 µM -29% | [11]; at 3.7 µM -36% | [11]; at 11.0 µM -40% | [11]; at 33.0 µM -23% | [11]; at 100.0 µM -40%

Cn1cc(NC(=O)c2cc(NC(=O)CN=C(N)N)cn2C)cc1C(=O)NCCC(=N)N
active: [16]; at 33.0 µM 97% | [16]; at 100.0 µM 98% | [2]; at 33.0 µM 73% | [2]; at 100.0 µM 96% | [14]; at 33.0 µM 94% | [14]; at 100.0 µM 99% | [3]; at 33.0 µM 97% | [3]; [18] 87% | [3]; at 50.0 µM 89.2% | [3]; at 100.0 µM 97% | [4]; at 33.0 µM 95% | [4]; at 50.0 µM 87.5%
inactive: [16]; at 1.2 µM 21% | [16]; at 3.7 µM 7% | [16]; at 11.0 µM 56% | [2]; at 1.2 µM 19% | [2]; at 3.7 µM 1% | [2]; at 11.0 µM 24% | [14]; at 1.2 µM 1% | [14]; at 3.7 µM 6% | [14]; at 11.0 µM 5% | [3]; at 1.2 µM 0% | [3]; at 3.7 µM 4% | [3]; [17] -30% | [3]; at 11.0 µM 67% | [4]; at 1.2 µM 20% | [4]; at 3.7 µM 18% | [4]; [17] -11% | [4]; at 11.0 µM 31% | [4]; [18] 44%
